From PubChem BioAssay
SARS PLpro yeast = blocks SARS-CoV papain-like protease in a yeast assay; S. cerevisiae expressing SARS-CoV PLpro, growth rescue; Potency, µM (series often up to 32.9 µM), for inactives: at the top dose activity, positive = growth rescue, usual class: activators; 0.19% of 330,000 active; AID 485353; calls by dose curve; further: 0% is about no effect; nearly all actives have a fitted effect of over 55% in size
Pf growth 96h = inhibits malaria parasite growth, 96 h | P. falciparum luciferase reporter growth, 96 h | Potency, µM (titrated, usually from 28.7 µM), for the others: at the top dose activity change, negative = inhibition, most hits filed as inhibitors | 6.9% of 320,000 active; further: on the % scale 0 is the no-effect control and ±100 the full control effect
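96 h incubation, 37 C, 5% CO2, of luciferase-reporter P. falciparum-infected RBCs (2% hematocrit, 0.05% parasitemia final) with test compounds; endpoint luminescence.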
Sm TGR block = S. mansoni TGR enzyme inhibition | AID 485364 | purified TGR, DTNB reduction, TNB absorbance 405 nm | Q962Y6 | 3% of 360,000 active | Potency, µM (doses to about 114 µM), for the others: at the top dose activity change, negative = inhibition, most hits filed as inhibitors; further: on the % scale 0 is the no-effect control and ±100 the full control effect; nearly all actives have a fitted effect of over 60% in size
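TGR 20 nM + NADPH 100 uM (dispensed conc.), cpd preinc 15 min RT; start with NADPH (500 uM addition) then DTNB (15 mM addition). Kinetic TNB absorbance, 405 nm filter. Four-parameter Hill fit across titration.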
Pf growth 48h = P. falciparum growth inhibition at 48 hours (one generation); P. falciparum luciferase growth in erythrocytes, 48 h; Potency, µM (top dose mostly 28.7 µM), for inactives: top-dose activity change, negative = inhibition, hits mostly inhibitors; 5.9% of 310,000 active; AID 504832; further: on the % scale 0 is the no-effect control and ±100 the full control effect
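Read-out is firefly luciferase luminescence from an integrated reporter in P. falciparum, so falling signal marks reduced parasite growth. Infected erythrocytes were at 2% hematocrit and 0.1% parasitemia (final) in Albumax-supplemented RPMI 1640.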
* = called active by the depositor; i = inactive; ? = inconclusive; . = not tested or not shown; [ ] = remark or other dose. This is a sample that favours compounds with a hit; in the whole collection about 12% have one here. Unless noted, the call rests on the fitted dose curve; in most records, active means well fitted curve in the direction sought with a large enough effect; inconclusive means small, poorly fitted or top-dose-only effect, or another doubt; inactive means no such curve, though single readings can be large; an effect the other way counts as inactive or inconclusive. Potency means the concentration at half of the fitted maximal effect.

SMILES	SARS PLpro yeast	Pf growth 96h	Sm TGR block	Pf growth 48h
CC(C)CCNC(=O)CCc1nnc(Cc2c[nH]c3ccccc23)o1	-1%	?	13µM*	-15%
CC1CN(C(=O)CCS(=O)(=O)c2ccccc2)CC(C)O1 (stereo not drawn)	-11%	25%	-8%	25%
C/C(=N\Nc1ccc(C)c(Cl)c1)c1ccncc1	-35%	?	-28%	?
CC[C@@H]1OC(=O)[C@H](C)[C@H](O[C@@H]2C[C@](C)(OC)[C@H](O)[C@H](C)O2)[C@H](C)[C@H](O[C@@H]2O[C@@H](C)C[C@@H](N(C)C)[C@@H]2O)[C@](C)(O)C[C@H](C)C(=NOCOCCOC)[C@H](C)[C@H](O)[C@]1(C)O	.	1.6µM*	.	-5%[12.8 µM]
CC(CNc1ccccc1O)C(=O)O (stereo not drawn)	-30%	-4%	50µM*	25%
COc1ccc(C2C(C(=O)Nc3cccc(OC)c3)c3ccccc3C(=O)N2C)cc1 (stereo not drawn)	3%	1%	-2%	?
CC1CCN(S(=O)(=O)c2cc3c4c(c2)CCN4C(=O)CC3)CC1	3%	?	-1%	?
Cc1ccc(C(=O)c2coc3cc([N+](=O)[O-])c(O)c([N+](=O)[O-])c23)cc1	-89%	-22%	50µM*	-11%
Cc1ccc(-c2cc(-c3ccc(C)cc3)[n+](-c3ccc(C(=O)[O-])cc3)c(-c3ccc(C)cc3)c2)cc1	-13%	?	13%	3.7µM*
CCOc1ccc(OCC)c(NC(=O)c2ccc(-c3ccccc3)s2)c1	.	.	4%	.
COc1ccc(-n2cc(C(=O)c3cc(Cl)ccc3O)cc(C#N)c2=O)cc1	-4%	7.4µM*	5%	?
CCOC(=O)N1CCN(C(=O)CSc2nnc3[nH]c(=O)c(C)c(C)n23)CC1	.	?	1%	9.3µM*
Cc1ccc(CNc2ccc(-c3nc(-c4ccco4)no3)cc2[N+](=O)[O-])cc1	.	.	-25%	.
CCOc1ccc(-c2csc(NC(=O)CSC3=NC(=O)CN3C(C)=O)n2)c2ccccc12	4%	10µM*	-12%	?
Cc1c(C)n(C)c2ccc(C(=O)N3CCN(c4ccccn4)CC3)cc12	-3%	7%	0%	10µM*
COc1ccc(Cn2c(-c3ccco3)nc3c(c(=O)c4ccccc4n3C)c2=O)cc1	-2%	-2%	50µM*	11%
C=CCOc1ccc(/C=C/C(=O)OCC(=O)N2CCC(c3ccccc3)=N2)cc1	-1%	?	-1%	?
COc1cccc(CCNC(=O)c2c(O)nc3ccccn3c2=O)c1	.	.	4%	.
CCN(CCCNC(=O)c1nn(-c2ccc(OC)cc2)c(=O)c2c1c1ccccc1n2C)c1ccccc1	.	.	11%	.
O=C(CCl)N1CCN(S(=O)(=O)Cc2ccccc2)CC1	3%	13µM*	16µM*	?
CSc1ccc(CNC(=O)Cn2nc(N3CCN(c4ccccc4)CC3)ccc2=O)cc1	.	.	-3%	.
O=CN1CCN(S(=O)(=O)c2ccc(S(=O)(=O)NC3CCCCC3)cc2)CC1	-1%	-7%	-9%	10%
CC1=C(C)/C(=N/OC(=O)c2cccc([N+](=O)[O-])c2)C=CC1=O	-27%	?	11µM*	?
CCOC(=O)Cc1csc(NC(=O)CCC(=O)O)n1	1%	-1%	-3%	-14%
CCn1c(NCc2ccc(OC)c(OC)c2)nc2ccccc21	.	.	0%	.
SMILES	SARS PLpro yeast	Pf growth 96h	Sm TGR block	Pf growth 48h
Cc1ccc(Cl)c(NC(=O)CCl)c1Cl	2%	12µM*	32µM*	?
O=C1CN(C(=O)COC(=O)CCS(=O)(=O)c2ccccc2Cl)c2ccccc2N1	1%	.	.	.
CCC(=O)OCCNc1cc(Sc2nccn2C)c2nonc2c1[N+](=O)[O-]	-27%	75%	0.71µM*	?
COc1ccc(CCNC(=O)COC(=O)c2cc(S(=O)(=O)N3CCCC3)ccc2O)cc1	-7%	?	2%	?
Cc1oc(-c2cccc(Cl)c2)nc1Cn1c(SCc2ccc(F)cc2)nc2cccnc21	.	.	3%	.
Cc1ccccc1OCC(O)CO (stereo not drawn)	.	-14%	.	3%
N#C/C(=C\c1ccc(Sc2ccccc2)o1)c1nc2ccccc2[nH]1	1%	1µM*	-21%	?
CN(CC(=O)Nc1ccc(F)cc1)C(=O)COC(=O)c1cc(S(=O)(=O)N(C)C)ccc1N1CCCC1	-2%	8.3µM*	-1%	12µM*
Cc1ccc(NC(=O)Nc2cccn(Cc3c(F)cccc3Cl)c2=O)cc1	0%	5.2µM*	.	-20%
C=CCn1c(C)cc(C(=O)CSc2nc3ccccc3c(=O)[nH]2)c1C	-9%	?	-3%	-40%
CCCC(C)NC(=O)Cc1ccc(S(=O)(=O)N2CCOCC2)s1 (stereo not drawn)	0%	-23%	-20%	-27%
CCOCCn1ccc2c(OCC(=O)Nc3cc(OC)ccc3OC)cccc2c1=O	-4%	?	-2%	?
CN(C)CCNC(=O)/C(=C/c1ccc(-c2cccc([N+](=O)[O-])c2)o1)NC(=O)c1ccccc1	26%	?	4%	13µM*
COCCCNC(=O)c1cn(CC(C)C)c(=O)c2c1c1ccccc1n2C	5%	.	-2%	.
COc1ccc(N(CC(=O)NCCSc2ccccn2)S(=O)(=O)c2ccccc2)cc1OC	1%	-23%	3%	-23%
CCCCn1c(C)c(C(=O)OCC)c2c(CN3CCOCC3)c(O)ccc21	-3%	.	40µM*	?
COc1ccc(Cn2c(C)nc3c(c(=O)c4ccccc4n3C)c2=O)cc1	0%	?	13%	?
O=C(CSc1nc2ccccc2c(=O)n1-c1ccc(F)cc1)Nc1ccc(N2CCOCC2)cc1	10%	?	-3%	-26%
CC1CCN(CC(=O)c2cccc(C(F)(F)F)c2)CC1	-3%	?	35µM*	?
COC(=O)[C@@H](CC(C)C)NS(=O)(=O)N(Cc1ccccc1)[C@@H](CC(C)C)C(=O)OC	0%	?	-2%	13µM*
Cc1ccc(C(=O)Nc2nc(-c3ccccn3)cs2)cc1S(=O)(=O)N1CCOCC1	-6%	0.47µM*	0%	1.7µM*
CCCc1nc(N)sc1C(=O)OCC	-30%	38%	6%	3%
Cc1ccc2c(COC(=O)CNC(=O)c3ccco3)cc(=O)oc2c1C	-3%	.	.	.
CC(C)c1ccc(CCNC(=O)CSC(=S)N2CCCC2)cc1	-1%	-5%	3%	15%
CC(=O)c1ccc(OCC(=O)N2CCN(S(=O)(=O)c3ccc(Br)s3)CC2)cc1	1%	?	-3%	?
CCC(CO)NCc1ccc(Br)cc1 (stereo not drawn)	1%	-1%	3%	9%
O=C(CSCc1cc(=O)n2ccsc2n1)Nc1ccccc1	2%	?	116%	16%
Clc1ccccc1-c1nc(N/N=C/c2cccnc2)c2ccccc2n1	-17%	-63%	-24%	?
CCOC(=O)c1cc(-c2ccco2)nn1-c1ccc(C)cc1	-6%	-4%	14µM*	0%
CCN1CCN(Cc2ccc(NC(=O)c3cc(NC(=O)c4cc(-c5ccc(OC)cc5)n[nH]4)cc(OC)c3)cc2C(F)(F)F)CC1	1%	0.093µM*	2%	0.12µM*
